Assay outcomes deposited in PubChem by National Center for Advancing Translational Sciences (NCATS).
BAZ2B inh: inhibitors of human BAZ2B bromodomain; Q9UIF8; AlphaScreen BAZ2B-H3K14Ac peptide displacement; Potency, µM (top dose mostly 114 µM), for inactives: at the highest dose activity change, negative = inhibition, hits mostly inhibitors; hit rate 4.4% among 360,000; also: % is scaled to controls: 0 for no effect and ±100 for the full control effect; nearly all actives have a fitted effect of over 60% in size
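Compounds, titrated to a top concentration of 110 uM, were incubated 30 min at room temperature with preformed BAZ2B/acetyl-K14 H3 peptide complex (50 nM each). Proximity signal was measured by AlphaScreen after 20 min with beads.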
JMJD2A Tudor inh: blocks the human JMJD2A Tudor domain; O75164; AlphaScreen JMJD2A-Tudor / H3K4me3 peptide binding; Potency, µM (doses to about 114 µM), for the others: at the top dose activity change, negative = inhibition, most hits filed as inhibitors; hit rate 4.4% among 390,000; also: % is scaled to controls: 0 for no effect and ±100 for the full control effect; nearly all actives have a fitted effect of over 50% in size
G9a inh: blocks human histone lysine methyltransferase G9a | G9a H3K9 monomethylation, AlphaScreen, 2 h | AID 504332 | Potency, µM (top dose mostly 102 µM), for the others: at the top dose activity, negative = inhibition, most hits filed as inhibitors | Q96KQ7 | hit rate 8.8% among 350,000; also: % is scaled to controls: 0 for no effect and ±100 for the full control effect; nearly all actives have a fitted effect of over 75% in size
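Using a bead-based AlphaScreen, monomethylated H3K9 product from 2 h room-temperature reactions (G9a 20 nM, peptide 500 nM, SAM 20 uM) was detected with 0.5 ug/mL rabbit anti-H3K9me1 antibody.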
Sfp PPTase inh: inhibitors of Bacillus subtilis Sfp phosphopantetheinyl transferase; hit rate 3.5% among 310,000; Potency, µM, inactives show largest response in the series, negative = inhibition, actives largely listed as inhibitors; Q9F4F7; Biochemical Sfp PPTase activity, qHTS;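 also: the enzyme is Sfp with the accession as filed and its product quenches rhodamine fluorescence; 0% = enzyme reaction without inhibitor and -100% = no enzyme wells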
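Reaction rates are the 30-min fluorescence difference (ex 525, em 598 nm) in wells containing 15 nM Sfp, 5 uM rhodamine-CoA and 12.5 uM BHQ-2-YbbR at pH 7.6 with 10 mM MgCl2.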
HP1b binding inh: inhibitors of HP1-beta chromodomain binding to methylated histone tails; Potency, µM (highest dose often 114 µM), without a hit: at the top dose activity change, negative = inhibition, actives largely listed as inhibitors; AID 540317; P83916; AlphaScreen HP1-beta / biotin-H3K9me3 peptide binding; hit rate 0.56% among 390,000; also: nearly all actives have a fitted effect of over 70% in size
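AlphaScreen: HP1-beta (50 nM) preformed 30 min with biotin-H3(1-18)K9me3 peptide (50 nM) in PBS pH 7.4, 0.01% Tween-20. Compound added for 30 min at RT, then streptavidin donor/nickel chelate acceptor beads (10 ug/mL) for 30 min.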
Starred values were filed as active, the others as inactive; ? = inconclusive; nt = no result shown; ! = not active in a repeat; [ ] = another dose, or the depositor's remark. In the library only some 12% were active in any assay of this set; here they are far more common. Calls follow the shape of the dose curve; as a rule, active = well fitted curve in the direction sought with a large enough effect; inconclusive = small, poorly fitted or top-dose-only effect, or another doubt; inactive = no such curve, though single readings can be large; an effect the other way counts as inactive or inconclusive. Potency is read from the fitted curve at half-maximal effect.

SMILES	BAZ2B inh	JMJD2A Tudor inh	G9a inh	Sfp PPTase inh	HP1b binding inh
CCOc1ccccc1NC(=O)c1nc(S(=O)(=O)Cc2cccc(C)c2)ncc1Cl	-30.1%	?	56.2µM*!	-2.7%	28.9%
CN(C)CCCN(C(=O)/C=C/c1cccs1)c1nc2c(F)cccc2s1	?	?	?	-19.7%	3.2%
CC(=O)c1ccc(OCC(O)CN2CCN(CC(O)COc3ccc(C(C)=O)cc3)CC2)cc1 (stereo not given)	2.6%	-0.8%	-0.8%[59 µM]	10.2%	15.5%
CC(C)N(CCCNC(=O)C1CCC(CNS(=O)(=O)c2ccccc2)CC1)Cc1ccccc1 (stereo not given)	-1.6%	-20.8%	-0.3%	6.5%	18.2%
OC1(CC#CCN2CCCCC2)c2ccccc2-c2ccccc21	-12.9%	-12.4%	24.0%	12.9%	25.7%
O=C(CCc1nnc2ccc(N3CCC4(CC3)OCCO4)nn12)Nc1ccc(F)cc1	-3.7%	?	-1.5%[59 µM]	14.8%	16.6%
CCOc1ccc(C(=O)/C=C/Nc2ccc(S(=O)(=O)Nc3onc(C)c3C)cc2)cc1	?	-23.0%[57.1 µM]	1.58µM*	?	-10.9%
O=C(CC(=O)c1ccncc1)c1ccccc1	nt	31.6µM*	nt	nt	6.9%
COC(=O)c1c(C)nsc1NC(=O)Oc1ccccc1	-16.8%	-8.3%	9.8%	15.5%	33.3%
CC(C)(C)c1ccc(/C=N/Nc2ccc(C(=O)O)cc2)cc1	-38.1%	?	1.78µM*	9.4%	-10.1%
CCCCCCCC1CC(CSC(=N)N)OC1=O (stereo not given)	10.1%	-17.9%	9.5%[59 µM]	5.4%	20.4%
Cc1cccc(-n2c(N)cc(=O)nc2SCC(=O)Nc2nnc(CC(C)C)s2)c1	4.1%	nt	10.9%	5.6%	nt
CCOC(=O)c1ccc(NC(=O)CC2C(=O)OCCN2CC)cc1 (stereo not given)	-48.7%	-10.8%	6.31µM*	-13.0%	19.4%
CCOc1cc(/C=N/Nc2nnc(C)n2N)ccc1O	?	-15.3%	25.1µM*	56.2µM*	18.3%
Cc1ccc(N2CCN(c3ccc(C)cc3)C2c2ccncc2)cc1	-77.3%	-32.9%[11.4 µM]	35.5µM*	44.7µM*	?
O=C(Nc1ccc(Br)cn1)c1ccc2ccccc2c1	9.2%	0.4%	-13.2%[0.501 µM]	8.8%	21.9%
Cc1ccc(CNC(=O)C(=O)NCC(c2ccco2)S(=O)(=O)c2cccs2)cc1 (stereo not given)	-3.1%	-10.7%	10.1%[59 µM]	nt	26.8%
COc1ccc(/C(C)=N/Nc2ccc(F)cc2F)c(O)c1	-16.3%	-14.0%	2.51µM*	7.2%	25.8%
Cc1[nH]n(-c2ccccc2)c(=O)c1C(=O)c1cccc(F)c1	-18.1%	-21.0%	nt	9.2%	42.1%
COc1ccccc1-c1nc(N(C)C)c2ccccc2n1	nt	nt	-8.0%[0.501 µM]	3.8%	nt
COc1ccccc1-c1cn(-c2ccccc2)c(=S)[nH]1	-28.3%	-33.7%	12.4%	?	30.4%
COc1ccc(S(=O)(=O)N(CC(=O)NC2CCCC2)c2ccccc2OC)cc1	-3.3%	3.5%	13.6%	15.4%	26.8%
COC(=O)c1ccccc1NC(=O)Nc1cccnc1	-3.1%	4.2%	-7.2%[12.7 µM]	6.9%	34.8%
Cc1cnc(C(=O)OCC(=O)Nc2cc(-c3cc(C)c(C)cc3C)nn2-c2ccccc2)cn1	-3.3%	-14.5%	19.7%[2.33 µM]	nt	7.8%
COc1ccc(/C(C)=N/Nc2cccc(C(=O)O)c2)cc1OC	?	-18.9%	1.41µM*	-1.4%	31.1%
SMILES	BAZ2B inh	JMJD2A Tudor inh	G9a inh	Sfp PPTase inh	HP1b binding inh
CCCCN(CCCNC(=O)C1CCN(S(=O)(=O)CC)CC1)c1ccccc1	-26.3%	-30.2%	7.08µM*	-0.1%	-9.3%
Cc1ccc(C(=O)N/C(=C\c2ccc(F)cc2)C(=O)NCCCn2ccnc2)cc1	79.4µM*	-15.5%	8.2%	2.0%	55.1%
CC(=O)c1c(O)cc(=O)n(-c2ccccc2)c1-c1ccc(Cl)cc1	3.8%	-1.7%	18.5%[59 µM]	4.3%	15.1%
O=[N+]([O-])c1cccc(/C=N\N2CCN(c3ccc(Cl)cc3)CC2)c1	-6.8%	-10.8%	?	8.2%	21.4%
CCCCC(=O)Nc1sc(C(=O)N(CC)CC)c(C)c1C(=O)OC	-17.7%	70.8µM*	2.24µM*	12.6µM*	?
COc1ccc(/C=C/C(=O)c2ccc(Cl)cc2)c(OC)c1	27.8%	11.1%	59.9%	-16.2%	83.4%
S=c1[nH]nc(-c2cc(-c3ccccc3)n[nH]2)n1/N=C/C=C/c1ccco1	?	?	1.78µM*	15.8µM*	?
O=c1cc(NS(=O)(=O)c2ccccc2)nc(SCc2ccc(Cl)cc2)[nH]1	79.4µM*	-20.8%	-33.9%[59 µM]	5.9%	34.5%
CCn1c(=O)n(CC)c2cc(N3CCCC3)c(NC(=O)c3ccccc3F)cc21	?	56.2µM*	39.8µM*	-15.5%	?
CC(C)Oc1ccc(OCCSc2nc3ccccc3n2CC(=O)O)cc1	-28.7%	-14.6%	50.1µM*	-1.2%	13.5%
CCOC(=O)C1CCN(Cc2nc3ccccc3c(=O)n2-c2ccc(OCC)cc2)CC1	-6.3%	-11.3%	9.0%[59 µM]	-9.1%	30.6%
Cc1cc(S(=O)(=O)NCC(C)C)ccc1OCC(=O)NCc1ccccn1	?	22.4µM*	?	-29.5%	16.6%
Cc1cccc(C(CC(=O)NCCc2ccccc2)c2ccccc2)c1O (stereo not given)	-1.8%	-2.1%	3.0%	79.4µM*	55.2%
CCOc1ccc(S(=O)(=O)NCC(c2ccc3c(c2)OCO3)N2CCN(C)CC2)cc1 (stereo not given)	-13.1%	-21.3%	-20.6%[0.501 µM]	nt	3.8%
CC(C(=O)NCCN1CCOCC1)(c1ccccc1)c1ccccc1	-16.3%	-12.3%	-7.5%	19.5%	10.4%
Cc1cc2c(OCC(CNC(C)(C)C)OC(=O)c3ccccc3)cccc2[nH]1 (stereo not given)	nt	nt	15.8µM*	9.4%	nt
COc1cccc(C2C(C#N)=C(NC(=O)NCc3ccccc3)Oc3ccc4ccccc4c32)c1 (stereo not given)	nt	-10.3%	nt	nt	nt
O=S(=O)(Nc1cccc(-c2ccc(N3CCCC3)nn2)c1)c1ccc(F)c(C(F)(F)F)c1	-18.8%	-31.3%	10.5%[59 µM]	nt	9.6%[57 µM]
COC(=O)c1c(NC(=O)Cc2ccc(OC)c(S(=O)(=O)N3CCOCC3)c2)sc(C)c1C	-25.9%	-29.7%	50.1µM*	nt	-9.2%
O=C(c1cc(-c2ccc(Br)cc2)on1)N1CCc2ccccc2C1	1.6%	50.1µM*	-2.5%	10.6%	7.6%
Brc1cccc(OCCN2CCOCC2)c1	50.1µM*	5.62µM*	8.91µM*	-17.1%	?
CCCC(C)C(=O)OCC(=O)Nc1ccc(Br)cc1 (stereo not given)	4.2%	nt	31.6µM*	15.5%	nt
COC(=O)N1CCC2(CCN(C(=O)Nc3cccc(F)c3)CC2)CC1	nt	nt	-2.5%[12.7 µM]	6.9%	nt
O=S(=O)(CCCc1ccccc1)c1ncn[nH]1	5.7%	-32.4%	-7.7%	3.6%	9.7%
